Compound activity deposited in PubChem by several laboratories.
This is a sample that favours compounds with a hit; in the whole collection about 2.1% have one here.
APP 5UTR inh – inhibitors of APP translation via 5'UTR reporter, primary screen, APP 5'UTR luciferase, SH-SY5Y cells | SH-SY5Y APP 5'UTR-luciferase reporter, luminescence | inhibition, % at 2 µM | 0.82% of 190,000 active | AID 1285, 2008;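 active = inhibition above a set limit, derived from the sample mean plus 3 SD, cut at about 45% in these data; inconclusive = one replicate passes the limit while the other fails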
aSyn UTR inh – MLPCN primary screen, SNCA 5' untranslated region. alpha-synuclein 5'UTR reporter, inhibitor activity. inhibition, % (tested at 7.5 µM). 0.82% of 300,000 active. AID 1813, 2009; in the data active = inhibition above about 60%; inconclusive = no clear call, values can overlap the other calls;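 also: H4 neuroglioblastoma cells stably carrying SNCA 5'UTR luciferase fusion; 0% = DMSO wells and 100% = positive control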
KLF5 inhibitor – KLF5 expression inhibitors, primary screen, DLD-1 cells, luminescence; 0.23% of 290,000 active; DLD-1 KLF5 promoter-luciferase reporter; inhibition, % at 5 µM;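 active = inhibition above a per-plate limit of that plate's mean compound inhibition plus 3 SD, cut at about 60% in these data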;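 also: 0% = DMSO wells and 100% = LY294002 at 200 µM; higher means less KLF5 promoter-driven luciferase light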
Ba/F3 V617F tox – reduced viability of JAK2V617F-dependent Ba/F3 cells, primary screen, JAK2V617F inhibitor project, cell-based, Ba/F3 EpoR-JAK2V617F, luminescence; ATP luminescence; 1.1% of 220,000 active; inhibition, % at 5.6 µM; AID 1446, 2008;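 active = inhibition above the campaign mean plus 3 SD over all tested compounds, cut at about 24% in these data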;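 also: cytokine-independent growth of Ba/F3 cells driven by EpoR plus mutant JAK2; 0% = DMSO-treated cells and 100% = JAK inhibitor I control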
IEC-6 tox-1 – cytotoxicity in IEC-6 intestinal epithelial cells, primary screen, cytotoxicity control for KLF5 inhibitor project, cell-based, luminescence | IEC-6 cytotoxicity, luminescence viability | inhibition, % at 5 µM | 0.78% of 290,000 active;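 also: 0% = plate median of test compound wells and 100% = cytotoxic reference compound wells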
BaF3 parental – parental Ba/F3 cell viability inhibition, counter-screen for JAK2V617F inhibitor project, murine pro-B, CellTiter-Glo luminescence; 1.1% of 220,000 active; CellTiter-Glo ATP luminescence; AID 1486, 2009; inhibition, % at 5.6 µM;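 active = inhibition above a per-campaign cutoff, the mean inhibition of all tested compounds plus 3 SD, cut at about 27% in these data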;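 also: 0% = DMSO wells and 100% = JAK Inhibitor I control wells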
KLF5 inh confirm – KLF5 expression inhibitors, confirmation, DLD-1 cells, luminescence | DLD-1 KLF5 promoter firefly luciferase reporter | shares compounds with KLF5 inhibitor | 79% of 610 active | inhibition, % at 4 µM;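 active = inhibition above a set limit taken from the earlier primary screen, cut at about 63% in these data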;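 also: 0% = DMSO wells and 100% = LY294002 at 200 µM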
IEC-6 tox-2 – cytotoxicity in rat IEC-6 cells, cytotoxicity control for KLF5 inhibitor project, cell-based, luminescence, triplicate; shares compounds with KLF5 inhibitor; IEC-6 rat intestinal cells, viability luminescence; inhibition, % at 4 µM; 56% of 610 active; in the data active = inhibition above about 23%;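 also: cells exposed to compounds for 48 hours before viability read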
IEC-6 cytotox cf – cytotoxic compounds in IEC-6 epithelial cells, confirmation, cytotoxicity control, cell-based, luminescence; IEC-6 rat intestinal epithelial viability; inhibition, % at 5 µM; shares compounds with IEC-6 tox-1; 63% of 1,900 active;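 also: 0% = vehicle and 100% = reference cytotoxic drug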
* marks the source's active call; other numbers are inactive results; ? = inconclusive; / = no result shown. Rule as the data show it, unless noted: active = inhibition above about 22%; inactive = the rest.

SMILES | APP 5UTR inh | aSyn UTR inh | KLF5 inhibitor | Ba/F3 V617F tox | IEC-6 tox-1 | BaF3 parental | KLF5 inh confirm | IEC-6 tox-2 | IEC-6 cytotox cf
CCCNC(=O)CN1C(=O)c2ccccc2Sc2ncccc21 | / | 11.0 | -7.4 | / | -2.8 | / | / | / | /
CN(Cc1ccccc1)C(=O)C1CCN(S(=O)(=O)c2ccc3nc4c(c(C(=O)O)c3c2)CCCC4)CC1 | / | -0.2 | -9.5 | / | -11.0 | / | / | / | /
CC(C)Sc1nnc(-c2c[nH]c3ccccc23)n1C | / | -110.5 | -48.7 | 1.3 | 0.1 | 9.9 | / | / | /
O=C(OCc1ccc(O)cc1)c1c(-c2ccsc2)oc2ccc(N3CCOCC3)cc12 | / | 19.4 | -30.9 | / | 7.0 | / | / | / | /
Clc1ccc2[nH]c(-c3ccccc3)cc2c1 | -118.8 | / | -66.4 | 3.2 | 7.4 | 6.4 | / | / | /
Oc1c(Br)cc(Br)cc1/C=N/Nc1ccc(Cl)nn1 | / | 96.7* | 101.8* | / | -4.3 | / | 36.0 | -4.3 | /
Cc1cc(NCc2ccccn2)n2nc(C)c(-c3ccccc3)c2n1 | / | / | 66.7* | 9.3 | 81.1* | 9.1 | 55.0 | 8.9 | 18.4
CCC(=O)N(C1=C(NC)C(=O)c2ccccc2C1=O)C(C)C | 21.8 | -0.6 | 75.8* | 100.5* | 3.4 | 102.0* | 14.9 | 3.8 | /
O=C(CSc1nc(O)cc(=O)n1-c1ccc(Cl)c(Cl)c1)Nc1ccc(Cl)cc1Cl | / | -22.4 | -19.4 | / | 4.2 | / | / | / | /
O=C(O)CN1C(=O)CC(c2ccccc2)CC1=O | / | -2.9 | -21.6 | / | 3.0 | / | / | / | /
Cc1cccc(Cc2cnc(NC(=O)C3=NCCN3)s2)c1 | 18.6 | -2.7 | -2.2 | -0.1 | -0.7 | 8.0 | / | / | /
COc1ccc(CCN2CC(C(=O)N(C)C3CCOCC3)CCC2=O)cc1 (configuration not stated) | / | -25.7 | -12.7 | / | -0.2 | / | / | / | /
COC/C=C/C1=CC2=CC(=O)C(C)(OC(=O)c3cnc4ccccc4n3)C(=O)C2=CO1 (configuration not stated) | / | 10.3 | / | / | / | / | / | / | /
C=C(C)COc1ccc(-c2n[nH]c(C)c2-c2ccc(OC)c(OC)c2)c(O)c1 | / | 49.3 | 62.6* | 78.0* | 75.4* | 75.7* | 69.5* | 27.9* | 48.8*
Oc1oc(-c2ccco2)nc1C=Nc1cccc(Cl)c1 | -0.9 | -15.4 | -18.6 | -0.5 | -0.1 | 8.0 | / | / | /
O=C(COC(=O)c1cnccn1)c1cccc([N+](=O)[O-])c1 | / | -12.5 | -27.3 | -1.2 | 0.4 | 1.3 | / | / | /
O=C(Nc1nc2cc3c(cc2s1)OCCO3)c1ccco1 | / | 65.6* | 86.3* | / | 22.8* | / | 81.4* | 15.0 | 9.7
CCCC(=O)NC(c1ccc(Cl)cc1)c1ccc2cccnc2c1O (configuration not stated) | / | 46.6 | 78.1* | / | 40.5* | / | 82.2* | 77.4* | 66.9*
CN(C)CCN(C(=O)c1cccs1)c1nc2cc3c(cc2s1)OCCO3 | / | -105.7 | -34.5 | / | 2.8 | / | / | / | /
COc1ccc(C(=O)Nc2nc3ccccc3s2)c(OC)c1 | / | 79.2* | 101.0* | / | 21.8 | / | 79.8* | 17.1 | /
COc1ccc(OC)c(Nc2cc(-c3ccccc3)nc(N)n2)c1 | 94.2* | 67.8* | 65.1* | 82.7* | 88.7* | 76.1* | 71.3* | 58.4* | 56.5*
O=C(CN1CCN(Cc2ccccc2)CC1)Nc1ccc(Cl)cc1 | / | -2.9 | -7.1 | / | 0.8 | / | / | / | /
Cc1sc2ccccc2[n+]1CC(=O)c1ccccc1 | / | -8.4 | -18.0 | / | 2.1 | / | / | / | /
CCN(CC)S(=O)(=O)c1ccc(N/N=C(\C)c2ccncc2)nc1 | / | 15.2 | 16.2 | / | -2.0 | / | / | / | /
CCOc1ccc(S(=O)(=O)N(CC)CC(=O)NC2CC2)cc1 | / | -0.4 | -21.1 | / | -5.1 | / | / | / | /
SMILES | APP 5UTR inh | aSyn UTR inh | KLF5 inhibitor | Ba/F3 V617F tox | IEC-6 tox-1 | BaF3 parental | KLF5 inh confirm | IEC-6 tox-2 | IEC-6 cytotox cf
CC1CCN(Cc2c(C(=O)N/N=C/c3cc(Cl)ccc3O)nnn2-c2nonc2N)CC1 | / | 62.1* | 68.6* | / | 50.5* | / | 86.0* | 42.4* | 49.1*
COc1ccc2nc(SCC(=O)NC3CCCC3)c(C)cc2c1 | / | -47.8 | 71.4* | / | 44.6* | / | 84.9* | 15.9 | 26.7*
COc1ccc(/C=C/c2nc3ccccc3c(=O)o2)cc1 | / | 101.5* | 71.0* | / | 7.6 | / | 55.1 | 2.0 | /
CNC1=C(N(C(C)=O)c2ccc(Br)cc2)C(=O)c2ccccc2C1=O | 55.0* | 110.9* | 96.8* | 100.5* | 13.6 | 101.7* | 94.0* | 17.9 | /
COc1cccc(C(=O)Nc2sc3c(c2C#N)CCN(C(C)=O)C3)c1 | 92.4* | -13.7 | 73.5* | 76.0* | 77.0* | 80.6* | 79.0* | 56.0* | 26.2*
O=C(N/N=C/c1cccc(Oc2ccccc2)c1)c1ccccc1F | / | -38.9 | 64.0* | / | 28.5* | / | 66.1* | 1.7 | 21.0
COc1ccc(NC(=O)/C(Cl)=C(/Cl)S(=O)Cc2ccccc2Cl)cn1 (configuration not stated) | 94.2* | / | 106.9* | 101.5* | 102.3* | 103.5* | 110.5* | 62.8* | 85.7*
CCOc1ccccc1C(=O)N1CCN(c2cccc(Cl)c2)CC1 | 94.5* | 95.1* | 84.6* | 89.3* | 91.8* | 85.1* | 109.0* | 74.7* | 66.5*
CCc1ccccc1NC(=S)N(Cc1cccc(C)c1)c1cccnc1 | -26.8 | 9.4 | -21.6 | 3.0 | 1.2 | 2.3 | / | / | /
O=c1cnn(Cc2ccc(F)cc2)c2ccccc12 | / | 7.4 | 7.2 | / | 4.0 | / | / | / | /
Cc1ccc(/C=N/NC(=O)c2c(-c3ccccc3)noc2C)c(O)c1 | / | 30.3 | 66.5* | / | 25.9* | / | 63.1* | 23.1* | 18.5
CN1CCN(S(=O)(=O)c2cccs2)CC1 | 19.4 | -18.5 | -30.9 | -1.3 | -0.3 | 0.3 | / | / | /
CCCNC(=O)CSc1n[nH]c(=O)n1CCc1ccccc1 | / | -9.1 | -25.1 | / | 3.6 | / | / | / | /
CCOc1ccc(C(=O)c2cc([N+](=O)[O-])ccc2N2CCOCC2)cc1 | 94.1* | 79.1* | 89.4* | 96.9* | 92.2* | 95.7* | 94.8* | 86.1* | 81.8*
CNC(=S)N/N=C/c1cc(Br)c(OCc2ccncc2)c(OC)c1 | / | 30.3 | -26.4 | / | 2.1 | / | / | / | /
COc1cc(-c2c(-c3cc(OC)c(OC)c(OC)c3)noc2C)ccc1F | / | 46.4 | 79.0* | / | 98.1* | / | 88.5* | 73.8* | 70.6*
